Calls of active or inactive are those of the source. Unless noted, the rule behind the calls is not given here.
What was measured:
[1] = compound effects on lung adenocarcinoma cell viability – A549, calcein-AM fluorescence, 48 h, basal, profiling panel (AID 1162); details: higher = more signal; note: test concentration not given here
[2] = compound effects on differentiated 3T3-L1 adipocyte viability – cell-based, 3T3-L1 adipocytes, calcein-AM fluorescence, 48 h, basal, profiling panel (AID 1163); details: 3T3-L1 adipocytes viability, higher = more signal; note: test concentration not given here
[3] = compound effects on hepatocellular carcinoma cell viability – HepG2, calcein-AM fluorescence, 48 h, basal, profiling panel (AID 1164); details: higher = more signal; note: test concentration not given here
[4] = compound effects on multiple myeloma cell viability – MM1S, calcein-AM fluorescence, 48 h, basal, profiling panel (AID 1165); details: higher = more signal;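 note: viability of MM1S multiple myeloma cells under basal unstimulated conditions; test concentration not given here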
[5] = calcein-AM signal in unstimulated myeloma cells – cell-based, calcein-AM fluorescence, 48 h, PK04 Diversity Set, profiling panel (AID 1166); details: RPMI8226 myeloma viability, higher = more signal;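 note: cells grown under basal conditions without added stimulus; test concentration not given here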
[6] = JC-1 mitochondrial signal, unstimulated HepG2 cells – cell-based, JC-1 fluorescence, 24 h, 100 nL compound, profiling panel (AID 1167); details: HepG2 mitochondrial potential, higher = more signal; note: test concentration not given here
[7] = JC-1 mitochondrial signal, unstimulated adipocytes – cell-based, JC-1 fluorescence, 3T3-L1 adipocytes, 24 h, 100 nL compound, profiling panel (AID 1168); details: JC-1 mitochondrial fluorescence, higher = more signal, called active from +8 up or from −8 down; note: test concentration not given here
[8] = JC-1 mitochondrial signal, unstimulated myeloma cells – cell-based, JC-1 fluorescence, RPMI8226, 24 h, 100 nL compound, profiling panel (AID 1169); details: JC-1 mitochondrial potential fluorescence, higher = more signal; note: test concentration not given here
[9] = JC-1 mitochondrial signal, unstimulated MM1S myeloma – cell-based, JC-1 fluorescence, 24 h, 100 nL compound, profiling panel (AID 1170); details: MM1S mitochondrial potential, higher = more signal; note: test concentration not given here
[10] = resazurin metabolic signal in A549 cells – cell-based, resazurin fluorescence, 24 h, PK04 Diversity Set, profiling panel (AID 1171); details: A549 viability, higher = more signal, called active from +8 up or from −8 down; note: test concentration not given here
[11] = resazurin metabolic signal in HepG2 cells – cell-based, resazurin fluorescence, 24 h, PK04 Diversity Set, profiling panel (AID 1172); details: HepG2 viability, higher = more signal; note: test concentration not given here
[12] = budding yeast growth changes without added modifier – OD600, strain BY4716, 24 h, basal condition, primary screen (AID 1173); details: S. cerevisiae BY4716 growth, OD600, 24 h; higher = more signal, called active from +8 up or from −8 down
[13] = viability profiling in MM1S myeloma cells – cell-based, resazurin fluorescence, basal, 24 h, PK04 Diversity Set, profiling panel (AID 1174); details: higher = more signal, called active from +8 up or from −8 down; note: test concentration not given here
[14] = molecular target: Dihydroorotate dehydrogenase (quinone), mitochondrial (Plasmodium falciparum (isolate 3D7)) (UniProt Q08210); experiment: inhibition of P. falciparum DHODH – biochemical, C-terminal His tag, absorbance 600 nm, primary screen (AID 1175); details: PfDHODH enzyme, DCIP absorbance 600 nm; higher = more signal, called active from +8 up or from −8 down;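 note: recombinant parasite enzyme with a five histidine tag at its C terminus; test concentration not given here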
[15] = inhibition of PAO1 biofilm formation – strain PAO1, LB-PBS medium, absorbance 600 nm, primary screen (AID 1176); note: test concentration not given here; details: P. aeruginosa PAO1 growth/biofilm, A600, 12 h; higher = more signal
[16] = growth modulation of vineyard yeast isolate – strain RM11-1a, OD600, basal, 24 h, primary screen (AID 1177);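 note: cultures grown under basal conditions with no added stressor; test concentration not given here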; details: S. cerevisiae RM11-1a growth, OD600, 24 h; higher = more signal, called active from +8 up or from −8 down
[17] = growth of efflux-deficient E. coli DRC39 – strain DRC39, OD650, 24 h, E. coli filamentation inducers, primary screen (AID 1178);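 note: growth measured as culture turbidity by optical density at 650 nm; test concentration not given here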; details: E. coli DRC39 acrAB, higher = more signal, called active from +8 up or from −8 down
[18] = growth of efflux-deficient E. coli DRC39 – strain DRC39, OD650, 48 h, E. coli filamentation inducers, primary screen (AID 1179);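 note: screen aims at cell division blockers that make cells filament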; details: E. coli DRC39 delta-acrAB growth, higher = more signal, called active from +8 up or from −8 down
[19] = viability profiling in RPMI8226 myeloma cells – cell-based, resazurin fluorescence, basal, 24 h, PK04 Diversity Set, profiling panel (AID 1180); details: higher = more signal;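 note: RPMI8826 multiple myeloma cell line at 5000 cells per well; test concentration not given here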
[20] = molecular target: E3 ubiquitin-protein ligase XIAP (Homo sapiens) (UniProt P98170); experiment: small molecules binding XIAP protein – biophysical, small-molecule microarray, fluorescence 635 nm, primary screen (AID 1181); details: higher = more signal;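 note: score merges 667 nm emission and signal to noise over triplicate slides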
Sequence of E3 ubiquitin-protein ligase XIAP (Homo sapiens) (P98170 whole entry, looked up): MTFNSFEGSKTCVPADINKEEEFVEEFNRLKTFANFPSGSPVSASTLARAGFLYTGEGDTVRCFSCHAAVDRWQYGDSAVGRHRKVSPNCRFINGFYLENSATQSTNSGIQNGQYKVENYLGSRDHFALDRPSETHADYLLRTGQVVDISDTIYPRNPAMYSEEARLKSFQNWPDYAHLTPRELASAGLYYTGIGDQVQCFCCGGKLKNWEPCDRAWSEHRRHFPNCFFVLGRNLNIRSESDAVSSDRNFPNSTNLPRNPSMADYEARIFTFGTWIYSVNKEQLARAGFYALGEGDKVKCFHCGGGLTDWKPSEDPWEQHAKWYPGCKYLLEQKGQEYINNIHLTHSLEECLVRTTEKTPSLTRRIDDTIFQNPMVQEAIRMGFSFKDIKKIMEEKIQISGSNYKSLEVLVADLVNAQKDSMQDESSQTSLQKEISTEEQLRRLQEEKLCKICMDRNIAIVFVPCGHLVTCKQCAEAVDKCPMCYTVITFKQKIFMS

Sequence of Dihydroorotate dehydrogenase (quinone), mitochondrial (Plasmodium falciparum (isolate 3D7)) (Q08210 whole entry, looked up): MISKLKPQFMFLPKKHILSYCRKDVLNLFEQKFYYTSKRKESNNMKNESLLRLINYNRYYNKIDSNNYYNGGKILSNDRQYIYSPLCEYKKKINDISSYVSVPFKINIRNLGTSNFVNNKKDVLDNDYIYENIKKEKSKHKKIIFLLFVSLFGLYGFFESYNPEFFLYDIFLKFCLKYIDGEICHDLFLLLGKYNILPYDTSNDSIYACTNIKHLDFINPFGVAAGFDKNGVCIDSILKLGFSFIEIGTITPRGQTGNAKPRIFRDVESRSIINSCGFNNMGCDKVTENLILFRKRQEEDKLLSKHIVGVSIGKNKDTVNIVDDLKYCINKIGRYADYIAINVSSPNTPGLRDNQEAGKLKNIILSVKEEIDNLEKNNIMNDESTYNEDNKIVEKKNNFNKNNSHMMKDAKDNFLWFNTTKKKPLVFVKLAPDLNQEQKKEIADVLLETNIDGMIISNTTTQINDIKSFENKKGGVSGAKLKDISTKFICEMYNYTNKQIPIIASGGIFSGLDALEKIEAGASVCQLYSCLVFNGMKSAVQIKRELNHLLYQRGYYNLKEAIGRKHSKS

| SMILES | z-score [1] | z-score [2] | z-score [3] | z-score [4] | z-score [5] | z-score [6] | z-score [7] | z-score [8] | z-score [9] | z-score [10] | z-score [11] | z-score [12] | z-score [13] | composite z-score [14] | z-score [15] | z-score [16] | z-score [17] | z-score [18] | z-score [19] | composite z-score [20] |
| --- | --- | --- | --- | --- | --- | --- | --- | --- | --- | --- | --- | --- | --- | --- | --- | --- | --- | --- | --- | --- |
| O=C1[C@H]2[C@H]3[C@H](O)[C@H](O)CC(=NOCc4ccccc4)[C@H]3CC[C@H]2C(=O)N1C1CCCCC1 | 0.519 | -0.228 | 0.734 | -0.618 | -0.498 | -1.3 | 0.028 (inactive) | -0.16 | -0.847 | -0.329 (inactive) | -0.483 | -0.149 (inactive) | -0.99 (inactive) | 0.0894 (inactive) | 0.377 (inactive) | -0.373 (inactive) | -0.157 (inactive) | -0.414 (inactive) | -1.83 | 0.237 |
| COC(=O)[C@@H]1CC[C@H](C)[C@@H](c2ccc(C)cc2)N1C(=O)c1ccc(C=NO[C@@H](C)c2cc(-c3c(C)cc(C)cc3C)no2)cc1 | 0.203 | -0.576 | 1.38 | -0.56 | 0.148 | 3.24 | 0.161 (inactive) | 0.239 | -0.749 | -0.462 (inactive) | -0.726 | 1.36 (inactive) | -0.321 (inactive) | 0.502 (inactive) | -0.925 (inactive) | 0.378 (inactive) | 0.218 (inactive) | 1.04 (inactive) | 0.0524 | -0.238 |
| O=C1[C@H]2[C@H]3[C@H](O)[C@H](O)CC(=NOC[C@@H](O)COCc4ccco4)[C@@H]3CC[C@H]2C(=O)N1c1cccc(Oc2ccccc2)c1 | -0.382 | -0.454 | -1.19 | -0.163 | 0.0958 | -0.0749 | -0.785 (inactive) | 0.688 | -0.105 | 0.0561 (inactive) | 0.928 | -0.378 (inactive) | 0.25 (inactive) | 0.295 (inactive) | -0.389 (inactive) | -1 (inactive) | -0.25 (inactive) | -1.28 (inactive) | 0.0789 | 0.1 |
| CC(=O)OC[C@H]1O[C@@H](ON=C(C)CCN2CCCCc3nc(C)c(C)cc32)[C@H](OC(C)=O)[C@@H](OC(C)=O)[C@@H]1OC(C)=O | -1.33 | 1.58 | -0.716 | 0.224 | -2.19 | 0.203 | 0.327 (inactive) | -0.832 | -0.411 | -0.101 (inactive) | -0.077 | -0.436 (inactive) | 0.382 (inactive) | -2.52 (inactive) | -0.679 (inactive) | -1.15 (inactive) | -1.24 (inactive) | -0.816 (inactive) | -0.0356 | 0.0899 |
| COCCNC(=O)OCC1CCCC2(CC(OC(=O)NCc3cccc4ccccc34)CC(CCC(=O)N[C@@H](C)C(=O)OC)O2)O1 (stereo not given in full) | 1.89 | -0.812 | 0.791 | -0.215 | -0.886 | 1.64 | -0.0355 (inactive) | -0.125 | -1.16 | 1.67 (inactive) | 1.77 | -0.0524 (inactive) | 0.343 (inactive) | 0.124 (inactive) | -0.303 (inactive) | 1.36 (inactive) | 0.17 (inactive) | 0.812 (inactive) | 0.79 | -0.0999 |
| COC(=O)[C@@H]1CC[C@H](C)[C@@H](c2ccc(C)cc2)N1C(=O)c1ccc(C=NOC[C@H]2O[C@H](c3ccccc3)C=C[C@@H]2Oc2ccc(OC)cc2)cc1 | -0.798 | -0.36 | -0.195 | 0.248 | -0.537 | 2.64 | -2.02 (inactive) | 0.833 | 0.0359 | 0.307 (inactive) | 0.158 | 0.856 (inactive) | -0.0983 (inactive) | 0.13 (inactive) | 0.0282 (inactive) | 0.386 (inactive) | -0.469 (inactive) | -0.499 (inactive) | 0.539 | -0.0773 |
| C=CC[C@@H]1C=CC(ON=C(C)C)[C@@H](CO)O1 (stereo not given in full) | 1.08 | -0.521 | 0.389 | 0.255 | -0.153 | -0.459 | -0.346 (inactive) | 0.00663 | -0.644 | -0.816 (inactive) | -0.689 | 0.381 (inactive) | -0.389 (inactive) | 0.532 (inactive) | -0.254 (inactive) | 1.1 (inactive) | 0.832 (inactive) | -1.16 (inactive) | 0.283 | -0.267 |
| CC(C)=NOC[C@@H](O)[C@H]1O[C@@H]2OC(C)(C)O[C@@H]2[C@H]1O | 0.112 | -1.53 | 0.139 | -0.112 | -0.0588 | -0.00334 | -1.09 (inactive) | -1.01 | 0.661 | -0.871 (inactive) | -0.831 | -0.0545 (inactive) | -0.369 (inactive) | 0.759 (inactive) | -0.443 (inactive) | 0.0762 (inactive) | 0.757 (inactive) | 0.704 (inactive) | -0.686 | -0.389 |
| CC(C)CON=C1C[C@@H](O)[C@@H](O)[C@@H]2[C@@H]3C(=O)N(Cc4ccccc4)C(=O)[C@@H]3CC[C@H]12 | -0.216 | 0.785 | -0.155 | 0.825 | -0.48 | 0.974 | -1.26 (inactive) | -0.0623 | -0.628 | 0.312 (inactive) | 0.0344 | -1.11 (inactive) | 1.15 (inactive) | -0.451 (inactive) | 0.92 (inactive) | -1.17 (inactive) | 0.68 (inactive) | -1.08 (inactive) | 0.851 | -0.0436 |

Reference: PubChem BioAssay
